# Reference: PubChem BioAssay (NCI)
# Compounds without any hit were thinned out: in the full panel of roughly 79,000, 15% have a hit. Unmarked numbers belong to inactive results. The source made the active and inactive calls. Rule as the data show it: active = growth inhibition above about 70%; inactive = the rest.
# Assay: NCI Yeast Anticancer Drug Screen. Data for the wt1 strain (AID 149);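 also: 0% = growth of vehicle-treated wt1 cultures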
# Conditions: S. cerevisiae wt1 strain (SPY 50644) growth inhibition, active compounds read high
# Procedure: Growth inhibition of yeast strains with defined genetic alterations is measured as a screen for potential anti-cancer activity. Selected strains with alterations in DNA damage repair or cell cycle control were exposed to compounds and growth inhibition was measured relative to vehicle treated controls. The strain used in this assay is wt1
SMILES,growth inhibition (at 1.2 µM) [%],growth inhibition (at 3.7 µM) [%],growth inhibition (at 11.0 µM) [%],growth inhibition (at 33.0 µM),growth inhibition (at 100.0 µM)
C[Si](C)(C)CNC(=O)OCc1ccccc1,2,-2,-3,-4%,-3%
Clc1ccccc1C1OC1c1ccccc1Cl (stereo not given),-65,-49,-61,-52%,-26%
CCCc1cc(C(=O)OCC)cc(CCC)c1O,-1,-5,-9,-13%,93% (active)
CN(C)CCn1c2c3ccccc3ccc2c2oc(=O)c3ccccc3c21,13,8,35,92% (active),92% (active)
COc1ccc(OC)c2cc3ccccc3cc12,-19,-19,-12,-8%,-4%
CCCCCCCCCCNC(=O)OCC,-3,-5,-4,4%,98% (active)
CCCCCCCCCCCCCCC(C(=O)[O-])[n+]1ccccc1 (stereo not given),-1,-3,-4,-6%,6%
O=C(/C=C\c1ccc(Cl)cc1Cl)c1cccs1,-2,0,-5,-6%,-7%
